# Out of some 96,000 compounds screened, about 19,000 (20%) were called active. Not all results are given here. Unmarked numbers belong to inactive results.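 Rule for the calls: active = blocking of liver enzyme CYP2C9 beyond about 50% at 5 µM (limit read from the data); inactive = the rest.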
# Biological target: Cytochrome P450 2C9 (Homo sapiens) (UniProt P11712)
# Experiment: blockers of cytochrome P450 2C9 activity – biochemical, luminescence, ADME assay, primary screen (AID 777)
# Conditions: CYP2C9 Supersomes, luciferin-H conversion, at 5 µM, active compounds read high
# Chain of Cytochrome P450 2C9 (Homo sapiens) (P11712 whole entry, looked up): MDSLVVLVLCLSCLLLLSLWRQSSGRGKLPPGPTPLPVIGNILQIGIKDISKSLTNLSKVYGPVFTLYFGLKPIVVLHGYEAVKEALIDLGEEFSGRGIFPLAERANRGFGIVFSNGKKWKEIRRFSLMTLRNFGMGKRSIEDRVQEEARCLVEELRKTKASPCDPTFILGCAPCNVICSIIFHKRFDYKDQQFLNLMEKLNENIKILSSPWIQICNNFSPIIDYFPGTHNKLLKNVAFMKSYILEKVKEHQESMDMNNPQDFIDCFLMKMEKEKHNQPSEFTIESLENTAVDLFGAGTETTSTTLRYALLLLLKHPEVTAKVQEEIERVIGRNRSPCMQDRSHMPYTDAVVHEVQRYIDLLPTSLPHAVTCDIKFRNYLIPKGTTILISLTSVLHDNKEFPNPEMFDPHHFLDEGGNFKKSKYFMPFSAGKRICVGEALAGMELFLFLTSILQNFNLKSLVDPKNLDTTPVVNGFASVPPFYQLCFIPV
row,Compound,inhibition
1,COc1ccccc1NC(=O)C1=C(C)Nc2nnnn2C1c1cccc(Br)c1 (stereo not drawn),41%
2,CSc1nc(-c2ccco2)nn1C(=O)CCc1ccccc1,-12.3%
3,COc1ccc(Oc2c(Cl)cnn(-c3ccccc3)c2=O)cc1,18.9%
4,COC(=O)c1ccccc1Oc1c(F)c(F)nc(N2CCOCC2)c1F,45.2%
5,N=c1c2c3c(sc2ncn1CCCN1CCOCC1)CCCCC3,6.9%
6,CSC1=N/C(=C\C=C\c2cccs2)C(=O)S1,-10.5%
7,COc1ccc(-c2csc3nc(-c4ccccc4F)oc(=O)c23)cc1OC,-1.8%
8,CCOC(=O)CC1C(=O)NCCN1C(=O)COc1ccc(Br)cc1C (stereo not drawn),-12%
9,CCCCOC(=O)Cn1c(=O)n(CC(=O)OCCCC)c2cc(C)ccc21,60.8% (active)
10,CCn1c(COc2ccc(OC)cc2)nnc1SCC(=O)Nc1cc(OC)ccc1OC,53.8% (active)
11,COc1ccc(C(=S)Nc2ccccc2)cc1,15%
12,CO/N=C/c1ccc(N2CCN(C(=O)c3cccc(Cl)c3)CC2)c([N+](=O)[O-])c1,14.4%
13,O=C(NC(c1ccccc1)c1ccccc1)N1CCN(CCO)CC1,4%
14,COCCNC(=S)c1ccc(OC)cc1,-13.3%
15,CC/S(CC1CC1(Cl)Cl)=N\S(=O)(=O)c1ccc(C)cc1 (stereo not drawn),-9%
16,O=C1CC(NNc2ccccc2)C(=O)N1c1cccc(Cl)c1 (stereo not drawn),0.1%
17,O=C(OCc1cn(-c2ccc(Cl)c(Cl)c2)nn1)c1ccccc1Cl,-32.3%
18,Cc1cc(C(=O)COC(=O)c2cccs2)c(C)n1-c1c(C)n(C)n(-c2ccccc2)c1=O,15.4%
19,CCCC1C(c2ccccc2)C(C#N)(C#N)C2(C#N)CC1(N)NC2=O (stereo not drawn),4.8%
20,CCOc1ccccc1-n1c(SCC(=O)N2CCCC2)nnc1-c1ccoc1C,8.8%
21,CN(C)/C=C1/Nc2ccccc2C1=O,-8.2%
22,CCCCSc1nc2c(c(=O)n1CC)SC(C)C2 (stereo not drawn),51.2% (active)
23,O=C(O)c1ccccc1-c1ccccc1C(=O)Nc1cccc2ccccc12,36%

row,Compound,inhibition
1,COc1ccc(S(=O)(=O)NC2(C(F)(F)F)N=C3SCCN3C2=O)cc1 (stereo not drawn),-5.2%
2,CCOc1ccc(NC(=O)CSc2nc3c(c(=O)n2-c2ccccc2OC)SCC3)cc1,40.8%
3,N#CCCn1cnc2ccccc21,-0.8%
4,CCn1c(Cc2cccs2)nnc1SCC(=O)c1ccc(C)cc1,78.7% (active)
5,C#CCN1CC(C)/C(=N/O)CC1C (stereo not drawn),-28.8%
6,CC(Oc1ccc(Cl)cc1)c1ccnn1S(C)(=O)=O (stereo not drawn),24.4%
7,CN1CCN(C(=O)Cn2c(C(F)(F)F)nc3ccccc32)CC1,-8.1%
8,CCN(CC)C(=O)CSc1nnc(-c2cccc(OC)c2)o1,-55.9%
9,O=C(CCCOc1ccccc1)Nc1cccc(C(=O)O)c1,9.5%
10,C=CCOC(=O)C1=C(C)OC(N)=C(C#N)C1c1ccc(F)cc1 (stereo not drawn),44.5%
11,CCn1cc(C(=O)NCc2ccc3c(c2)OCO3)c2cc(OC)c(OC)cc2c1=O,31.5%
12,COc1ccc(C2Nc3ccccc3C(=O)N2Cc2ccccc2)cc1Cn1nnc2ccccc21 (stereo not drawn),93.5% (active)
13,COc1ccc(C(=O)Nc2ccc(S(=O)(=O)NC(C)C)cc2)cc1,34.1%
14,Cc1cc(NC(=O)/C=C/C(=O)N(c2ccccc2C)C(C(=O)NC2CCCC2)c2ccc(F)cc2)no1 (stereo not drawn),25.2%
15,O=C(NC1(C(F)(F)F)N=C2SCCN2C1=O)c1ccco1 (stereo not drawn),-10%
16,CCCCN(C)C(=O)c1ccc2c(c1)N(CC)C(=O)c1ccccc1S2(=O)=O,72.4% (active)
17,CCOC(=O)N1CCN(Cc2oc(CO)cc(=O)c2O)CC1,-4.5%
18,N=c1n(Cc2ccc(Cl)cc2)c2ccccc2n1CC(O)c1ccco1 (stereo not drawn),23.2%
19,O=C(NCc1ccco1)c1ccc(Cn2c(=O)c3sccc3n(Cc3ccc(F)cc3)c2=O)cc1,79.7% (active)
20,C=CCn1c(C)cc(C(=O)CN2C(=O)c3ccccc3C2=O)c1C,-61.6%
21,CCn1c(SCC(=O)Nc2ccc3c(c2)OCCO3)nc2c(c1=O)SC(C)C2 (stereo not drawn),92.9% (active)
22,Cc1ccc(C(=O)NNC(=O)OC(C)(C)C)c(Cl)c1,1.9%
23,Cc1cc(C)cc(OCC(=O)NNC(=O)c2cc3ccccc3oc2=O)c1,-15.8%

row,Compound,inhibition
1,Cc1ccc2[nH]c(=O)c(-c3nc4c(C)cccn4c3NCc3ccco3)cc2c1,13%
2,CCC1SC2=NCCN2C1(O)c1ccc(Cl)cc1 (stereo not drawn),30.8%
3,CCC(C)(NC(=O)c1ccccn1)C(=O)NC1CCCCC1 (stereo not drawn),12.3%
4,O=C(Nc1nsc(-c2ccccc2)n1)c1ccncc1,45.7%
5,CCCCOC(=O)NCN1C(=O)C2C3C=CC(C3)C2C1=O (stereo not drawn),-5.7%
6,CSC1=NCCN1C(=O)c1ccc(S(=O)(=O)N2CCOCC2)cc1,0.8%
7,COc1ccc(-c2nn(C)c(=O)c3ccccc23)cc1NC(=O)COc1ccccc1,27.9%
8,Cc1nc2ccccc2cc1OCc1ccc(F)cc1,47.1%
9,Cc1ccc(C(=O)N2CCN(C(=O)N3CCOCC3)CC2)cc1,11.5%
10,COc1cc(C(=S)N2CCOCC2)cc(OC)c1OC(=O)c1cc([N+](=O)[O-])c(C)c([N+](=O)[O-])c1,5.7%
11,O=C(Nc1ccc2c(c1)OCO2)C1CC(c2c(F)cccc2Cl)=NO1 (stereo not drawn),-159%
12,O=C(OCC(O)C(O)COC(=O)c1ccccc1)c1ccccc1 (stereo not drawn),57.1% (active)
13,COc1ccc(Cc2nnc(NC(=O)Cc3cccs3)s2)cc1,24.4%
14,O=C(Nc1ccccc1)O/N=C1\CCCCC1c1ccc([N+](=O)[O-])cc1[N+](=O)[O-] (stereo not drawn),63.3% (active)
15,NC(=O)N1CCCC1C(=O)Nc1ccc(Cl)c(Cl)c1 (stereo not drawn),14.9%
16,COc1cc(-c2nnc(Cn3cc(C(F)(F)F)ccc3=O)o2)cc(OC)c1OC,12%
17,CC(C)n1c(C(O)c2ccccc2)nc2ccccc21 (stereo not drawn),-0.4%
18,Cc1cccc(N2CCN(C(=O)CN(C)S(=O)(=O)c3ccc4c(c3)CCC(=O)N4)CC2)c1C,51% (active)
19,COc1ccc(-c2cn(-c3ccc(C)cc3)c(=O)n2CC(=O)Nc2ccc(OC)c(OC)c2)cc1,80.5% (active)
20,CCN(CC)S(=O)(=O)c1ccc2nc(COC(=O)c3n[nH]c4ccccc34)[nH]c2c1,77.2% (active)
21,CCOC(=O)c1c(NC(C)=O)sc2c(O)c(Br)ccc12,55% (active)
22,O=S(=O)(O)c1nc2ccccc2n1Cc1ccc(Cl)cc1Cl,74.7% (active)
